Inconclusive results are not listed. Calls of active or inactive are those of the source. Calls follow the shape of the dose curve; as a rule, active = well fitted cell-killing curve with a large enough effect; inconclusive = small, poorly fitted or top-dose-only effect, or effect the other way; inactive = no such curve, though single readings can be large or run the other way.
assay: Quantitative High-Throughput drug screen in 47 multiple myeloma cell lines against the NCATS MIPE library collection: KMS34_JCRB cell viability assay (AID 1918985); details: KMS34 myeloma viability, CellTiter-Glo ATP luminescence, 48 h; series mostly up to 45.8 µM; also: nearly all actives have a fitted effect of over 40% in size
Outline: (§1)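 Readout: median RLU from CellTiter-Glo after 5 min at room temperature. Preceding step was 48 h drug treatment of 500 cells/well at 37 °C, 5% CO2, with DMSO-only and media-only control wells.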
Potency is read from the fitted curve at half-maximal effect.

Structure (SMILES) | Potency
COc1cc([C@@H]2c3cc4c(cc3[C@@H](O[C@@H]3O[C@@H]5CO[C@@H](c6cccs6)O[C@@H]5[C@H](O)[C@@H]3O)[C@H]3COC(=O)[C@H]23)OCO4)cc(OC)c1O | 1870 nM (active)
CCOC(=O)[C@H](CCc1ccccc1)N[C@@H](C)C(=O)N1[C@@H](C(=O)O)C[C@H]2CCC[C@@H]21 | 26400 nM (active)
CC(C)c1cnn2c(NCc3ccccc3)cc(NCCCCCCN)nc12 | 18700 nM (active)
O=C(CCCCCCC(=O)Nc1cccnc1)NO | 3720 nM (active)
COc1cc([C@@H]2c3cc4c(cc3[C@H](O)[C@H]3COC(=O)[C@@H]23)OCO4)cc(OC)c1OC | 83.3 nM (active)
O=c1ccn([C@@H]2O[C@H](CO)[C@H](O)[C@@H]2F)c(=O)[nH]1 | inactive
NC(=O)N1CCC(CC(=O)N2CCC([C@H]3c4ncc(Br)cc4CCc4cc(Cl)cc(Br)c43)CC2)CC1 | 20900 nM (active)
CC(C)NC[C@@H](C(=O)N1CCN(c2ncnc3c2[C@H](C)C[C@H]3O)CC1)c1ccc(Cl)cc1 | 14800 nM (active)
C[C@H](NCc1ccc(OCc2cccc(F)c2)cc1)C(N)=O | 10500 nM (active)
O=C(c1ccc(F)cc1)N1CCC[C@H](c2nc(-c3ccc(F)cc3)no2)C1 | inactive
COc1cccc2c1C(=O)c1c(O)c3c(c(O)c1C2=O)C[C@@](O)(C(=O)CO)C[C@@H]3O[C@H]1C[C@H](N)[C@H](OC2CCCCO2)[C@H](C)O1 (stereo not given in full) | 2640 nM (active)
Nc1nc(N)c2nc(-c3cccc(O)c3)c(-c3cccc(O)c3)nc2n1 | 14800 nM (active)

assay: Quantitative High-Throughput drug screen in 47 multiple myeloma cell lines against the NCATS MIPE library collection: OCIMY7_PLB cell viability assay (AID 1918987); details: OCI-MY7 myeloma viability, CellTiter-Glo ATP, 48 h; viability (% of DMSO): at 45.8 µM (top of the series); also: nearly all actives have a fitted effect of over 65% in size
Outline: as §1

Structure (SMILES) | Potency
Cc1cc(O)c2c(c1)C(=O)c1cccc(O)c1C2=O | inactive
CCC(C(=O)O)C1CCC(C)C(C(C)C(O)C(C)C(=O)C(CC)C2OC3(C=CC(O)[C@@]4(CC[C@](C)(C5CC[C@@](O)(CC)C(C)O5)O4)O3)C(C)CC2C)O1 (stereo not given in full) | 2960 nM (active)
CC(=O)[C@]1(O)Cc2c(O)c3c(c(O)c2[C@@H](O[C@H]2C[C@H](N)[C@@H](O)[C@H](C)O2)C1)C(=O)c1ccccc1C3=O | 166 nM (active)
COc1cc(C=CC(=O)CC(=O)C=Cc2ccc(O)c(OC)c2)ccc1O | 2150 nM (active)
CN(CC(=O)N(Cc1ccc(C2CCCCC2)cc1)c1ccc(C(=O)O)c(O)c1)S(=O)(=O)c1c(F)c(F)c(F)c(F)c1F | 8330 nM (active)
Cn1cnc(=N)c2[nH]cnc21 | 66.2 nM (active)
C[C@@H]1CC[C@@]2(OC1)OC1CC3C4CC=C5CC(O)CCC5(C)C4CCC3(C)C1[C@@H]2C (stereo not given in full) | inactive
C#C[C@]1(O)CC[C@@H]2[C@@H]3CCC4=CC(=O)CC[C@@H]4[C@H]3CC[C@@]21CC | inactive
COc1ccc(S(=O)(=O)Nc2cccnc2Nc2ccc(O)cc2)cc1 | 37.2 nM (active)
CC(=O)SCC(Cc1ccccc1)C(=O)NCC(=O)OCc1ccccc1 (stereo not given) | 3720 nM (active)
CCOc1cc2ncc(C#N)c(Nc3ccc(OCc4ccccn4)c(Cl)c3)c2cc1NC(=O)C=CCN(C)C | 52.6 nM (active)
C=CC(=O)N1CCc2ccc(-n3c(=O)ccc4cnc5ccc(-c6cnn(C)c6)cc5c43)cc21 | 833 nM (active)
N#CNC(=NCCCCCCOc1ccc(Cl)cc1)Nc1ccncc1 | inactive
C[C@H]1COc2c(N3CCN(C)CC3)c(F)cc3c(=O)c(C(=O)O)cn1c23 | inactive
COC[C@H](NC(=O)c1cnc(C)s1)C(=O)N[C@@H](COC)C(=O)N[C@@H](Cc1ccccc1)C(=O)[C@@]1(C)CO1 | 52.6 nM (active)
CC(C)c1cnn2c(NCc3ccccc3)cc(NCCCCCCN)nc12 | 11800 nM (active)
COc1cc([C@@H]2c3cc4c(cc3[C@H](O)[C@H]3COC(=O)[C@@H]23)OCO4)cc(OC)c1OC | 46.9 nM (active)
NC(=O)N1CCC(CC(=O)N2CCC([C@H]3c4ncc(Br)cc4CCc4cc(Cl)cc(Br)c43)CC2)CC1 | 743 nM (active)
C[C@H](NCc1ccc(OCc2cccc(F)c2)cc1)C(N)=O | 3320 nM (active)
Nc1nc(N)c2nc(-c3cccc(O)c3)c(-c3cccc(O)c3)nc2n1 | 372 nM (active)

assay: Quantitative High-Throughput drug screen in 47 multiple myeloma cell lines against the NCATS MIPE library collection: OCIMY5_PLB cell viability assay (AID 1918988); details: OCI-MY5 myeloma viability, ATP luminescence, 48 h; series mostly up to 45.8 µM; also: nearly all actives have a fitted effect of over 65% in size
Outline: as §1

Structure (SMILES) | Potency
CN(CC(=O)N(Cc1ccc(C2CCCCC2)cc1)c1ccc(C(=O)O)c(O)c1)S(=O)(=O)c1c(F)c(F)c(F)c(F)c1F | 18700 nM (active)
COc1ccc2c(c1OC)C(=O)OC2[C@H]1c2c(cc3c(c2OC)OCO3)CCN1C (stereo not given in full) | 23.5 nM (active)
C#C[C@]1(O)CC[C@@H]2[C@@H]3CCC4=CC(=O)CC[C@@H]4[C@H]3CC[C@@]21CC | 18700 nM (active)
COc1ccc(S(=O)(=O)Nc2cccnc2Nc2ccc(O)cc2)cc1 | 37.2 nM (active)
C=C(C)[C@@H]1CC[C@]2(C(=O)O)CC[C@]3(C)[C@H](CC[C@@H]4[C@@]5(C)CC[C@H](O)C(C)(C)[C@@H]5CC[C@]43C)[C@@H]12 | 5900 nM (active)
CC(=O)SCC(Cc1ccccc1)C(=O)NCC(=O)OCc1ccccc1 (stereo not given) | 2640 nM (active)
CCOc1cc2ncc(C#N)c(Nc3ccc(OCc4ccccn4)c(Cl)c3)c2cc1NC(=O)C=CCN(C)C | 833 nM (active)
NC[C@H]1O[C@H](O[C@H]2[C@@H](O)[C@@H](O[C@H]3O[C@H](CO)[C@@H](O)[C@H](N)[C@@H]3O)[C@H](N)C[C@@H]2N)[C@H](N)C[C@H]1O | inactive
Oc1cc(-c2nc(-c3ccccc3)[nH]c2-c2ccncc2)ccc1Cl | 18700 nM (active)
CN(C)CCN1C(=O)c2cccc3cc(N)cc(c23)C1=O | 23500 nM (active)
COC(=O)[C@H](CCCN=C(N)N)NS(=O)(=O)c1ccc(C)cc1 | inactive
COc1cc([C@@H]2c3cc4c(cc3[C@@H](O[C@@H]3O[C@@H]5CO[C@@H](c6cccs6)O[C@@H]5[C@H](O)[C@@H]3O)[C@H]3COC(=O)[C@H]23)OCO4)cc(OC)c1O | 1660 nM (active)
CC(C)c1cnn2c(NCc3ccccc3)cc(NCCCCCCN)nc12 | 6620 nM (active)
O=C(CCCCCCC(=O)Nc1cccnc1)NO | 3320 nM (active)
O=c1ccn([C@@H]2O[C@H](CO)[C@H](O)[C@@H]2F)c(=O)[nH]1 | inactive
CC(C)NC[C@@H](C(=O)N1CCN(c2ncnc3c2[C@H](C)C[C@H]3O)CC1)c1ccc(Cl)cc1 | 1660 nM (active)
COc1cccc2c1C(=O)c1c(O)c3c(c(O)c1C2=O)C[C@@](O)(C(=O)CO)C[C@@H]3O[C@H]1C[C@H](N)[C@H](OC2CCCCO2)[C@H](C)O1 (stereo not given in full) | 2090 nM (active)
Nc1nc(N)c2nc(-c3cccc(O)c3)c(-c3cccc(O)c3)nc2n1 | 18700 nM (active)
